According to article PMC7862700, “An all-to-all approach to the identification of sequence-specific readers for epigenetic DNA modifications on cytosine”:

Tests used:
Assay in all cases: DAPPL (digital affinity profiling via proximity ligation, sequencing); 10 mM Tris-HCl pH 7.5, 50 mM NaCl, 1 mM DTT, 4% glycerol, room temperature, 30 min; GST-TFs on glutathione beads, 16-mer random dsDNA library, 0.1% formaldehyde crosslink after washing; high values mean tight binding
Conditions in all cases: protein: recombinant; tags: N-terminal GST; dsDNA, one strand shown
[1] = target: T1, ERF (Homo sapiens, UniProt P50548 1-548)
T1 sequence: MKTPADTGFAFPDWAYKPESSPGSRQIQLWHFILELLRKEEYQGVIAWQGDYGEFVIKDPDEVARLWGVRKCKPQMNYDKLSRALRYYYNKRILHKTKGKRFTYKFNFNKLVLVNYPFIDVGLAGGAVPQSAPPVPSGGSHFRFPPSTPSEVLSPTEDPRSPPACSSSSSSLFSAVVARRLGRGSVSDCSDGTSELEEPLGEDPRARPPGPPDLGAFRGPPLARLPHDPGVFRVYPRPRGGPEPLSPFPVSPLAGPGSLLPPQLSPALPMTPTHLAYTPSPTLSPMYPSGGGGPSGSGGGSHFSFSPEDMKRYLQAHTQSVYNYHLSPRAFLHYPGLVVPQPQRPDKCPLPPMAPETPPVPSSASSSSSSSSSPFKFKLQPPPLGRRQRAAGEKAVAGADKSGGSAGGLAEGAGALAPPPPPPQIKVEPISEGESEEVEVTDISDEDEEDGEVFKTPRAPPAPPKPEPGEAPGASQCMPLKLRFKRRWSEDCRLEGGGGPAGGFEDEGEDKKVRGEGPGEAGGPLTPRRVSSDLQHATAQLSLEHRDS
Summary of the method: (§1)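 GST fusions of human transcription factors were expressed in yeast and captured with glutathione beads. Once given DNA barcodes and pooled alongside a tag-only sample, they were incubated for 30 min at room temperature with 200 nmole of a random double-stranded 16-mer DNA library in Tris/NaCl/DTT/glycerol buffer, then washed, crosslinked (0.1% formaldehyde), proximity-ligated, PCR-amplified and sequenced on an Illumina NextSeq500. The binding signal of each hexamer is its read frequency for a factor divided by its frequency for the tag-only sample.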

[2] = target: T2, ETV3L (Homo sapiens, UniProt Q6ZN32 1-361)
T2 sequence: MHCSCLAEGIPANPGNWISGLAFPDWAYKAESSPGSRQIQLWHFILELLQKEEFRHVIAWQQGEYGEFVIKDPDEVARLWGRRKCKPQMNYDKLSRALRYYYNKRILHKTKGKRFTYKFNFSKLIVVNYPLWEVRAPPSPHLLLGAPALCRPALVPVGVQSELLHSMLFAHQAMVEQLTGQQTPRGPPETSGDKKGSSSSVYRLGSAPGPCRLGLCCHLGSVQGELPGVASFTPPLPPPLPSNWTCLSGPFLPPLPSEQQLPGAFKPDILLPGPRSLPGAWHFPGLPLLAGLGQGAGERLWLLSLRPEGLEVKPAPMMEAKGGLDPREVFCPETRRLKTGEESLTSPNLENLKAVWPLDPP
Summary of the method: as §1

[3] = target: T3, ETS2 (Homo sapiens, UniProt P15036 1-469)
T3 sequence: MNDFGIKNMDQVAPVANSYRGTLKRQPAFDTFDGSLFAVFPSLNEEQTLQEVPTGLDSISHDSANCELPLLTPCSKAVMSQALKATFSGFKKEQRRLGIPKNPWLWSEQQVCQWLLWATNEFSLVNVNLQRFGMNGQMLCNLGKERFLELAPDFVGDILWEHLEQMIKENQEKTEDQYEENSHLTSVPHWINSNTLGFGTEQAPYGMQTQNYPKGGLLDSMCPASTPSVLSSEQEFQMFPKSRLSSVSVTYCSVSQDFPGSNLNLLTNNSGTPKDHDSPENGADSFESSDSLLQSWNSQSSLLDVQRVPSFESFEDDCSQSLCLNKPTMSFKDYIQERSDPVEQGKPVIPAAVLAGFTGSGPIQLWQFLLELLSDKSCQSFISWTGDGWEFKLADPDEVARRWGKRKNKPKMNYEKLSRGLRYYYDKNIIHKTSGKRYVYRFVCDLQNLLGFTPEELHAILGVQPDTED
Summary of the method: as §1

[4] = target: T4, SPDEF (Homo sapiens, UniProt O95238 1-335)
T4 sequence: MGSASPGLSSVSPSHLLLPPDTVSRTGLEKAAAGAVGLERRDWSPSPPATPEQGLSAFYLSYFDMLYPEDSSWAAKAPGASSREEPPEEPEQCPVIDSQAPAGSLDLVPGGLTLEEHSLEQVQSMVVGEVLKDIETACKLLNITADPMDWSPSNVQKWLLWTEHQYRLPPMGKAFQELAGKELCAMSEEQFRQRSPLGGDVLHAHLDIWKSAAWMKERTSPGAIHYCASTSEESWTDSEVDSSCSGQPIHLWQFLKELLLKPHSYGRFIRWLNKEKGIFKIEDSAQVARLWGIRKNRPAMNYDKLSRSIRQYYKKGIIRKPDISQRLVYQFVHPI
Summary of the method: as §1

[5] = target: T5, ETV7 (Homo sapiens, UniProt Q9Y603 1-341)
T5 sequence: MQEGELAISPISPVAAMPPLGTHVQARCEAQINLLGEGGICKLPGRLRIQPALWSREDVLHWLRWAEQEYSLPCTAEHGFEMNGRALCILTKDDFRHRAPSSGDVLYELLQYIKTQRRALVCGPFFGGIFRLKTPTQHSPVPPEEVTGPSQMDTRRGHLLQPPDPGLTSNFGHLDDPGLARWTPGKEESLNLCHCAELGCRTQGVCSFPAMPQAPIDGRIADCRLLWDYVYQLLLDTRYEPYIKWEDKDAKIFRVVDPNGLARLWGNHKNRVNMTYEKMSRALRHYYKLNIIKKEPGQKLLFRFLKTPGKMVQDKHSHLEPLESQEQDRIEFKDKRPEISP
Summary of the method: as §1

[6] = target: T6, ELF5 (Homo sapiens, UniProt Q9UKW6-2 1-255)
T6 sequence: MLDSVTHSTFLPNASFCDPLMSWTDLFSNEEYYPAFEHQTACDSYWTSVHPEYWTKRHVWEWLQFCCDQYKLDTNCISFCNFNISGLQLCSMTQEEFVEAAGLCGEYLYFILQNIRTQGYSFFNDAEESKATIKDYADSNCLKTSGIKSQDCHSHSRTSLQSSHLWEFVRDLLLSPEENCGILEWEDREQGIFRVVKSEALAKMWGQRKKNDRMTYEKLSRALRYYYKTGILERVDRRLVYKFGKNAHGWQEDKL
Summary of the method: as §1

[7] = target: T7, ETV3 (Homo sapiens, UniProt P41162-2 1-143)
T7 sequence: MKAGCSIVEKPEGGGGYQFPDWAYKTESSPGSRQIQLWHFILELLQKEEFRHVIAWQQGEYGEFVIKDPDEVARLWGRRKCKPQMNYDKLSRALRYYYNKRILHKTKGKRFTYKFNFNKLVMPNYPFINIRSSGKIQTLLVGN
Summary of the method: as §1

[8] = target: ETV6 (Homo sapiens, UniProt P41212 1-452)
Sequence of ETV6 (P41212 whole entry): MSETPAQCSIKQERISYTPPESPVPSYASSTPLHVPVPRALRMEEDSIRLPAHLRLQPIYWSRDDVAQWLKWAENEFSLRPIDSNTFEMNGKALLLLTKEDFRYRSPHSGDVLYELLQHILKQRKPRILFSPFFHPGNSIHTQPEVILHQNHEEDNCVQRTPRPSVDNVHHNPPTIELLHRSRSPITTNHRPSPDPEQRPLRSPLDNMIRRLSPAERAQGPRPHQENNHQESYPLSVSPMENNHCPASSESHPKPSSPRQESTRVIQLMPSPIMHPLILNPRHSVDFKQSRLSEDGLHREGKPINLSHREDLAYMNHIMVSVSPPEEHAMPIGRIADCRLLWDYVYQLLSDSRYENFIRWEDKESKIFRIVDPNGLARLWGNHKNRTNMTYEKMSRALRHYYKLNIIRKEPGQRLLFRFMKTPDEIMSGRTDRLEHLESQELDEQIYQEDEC
Summary of the method: as §1

Sequence | binding signal [1] | binding signal [2] | binding signal [3] | binding signal [4] | binding signal [5] | binding signal [6] | binding signal [7] | binding signal [8]
CTGGCT | 1.43 fold enrichment (6-mer frequency, TF over GST control) | 1.3 fold enrichment (6-mer frequency, TF over GST control) | 1.19 fold enrichment (6-mer frequency, TF over GST control) | 1.23 fold enrichment (6-mer frequency, TF over GST control) | 1.38 fold enrichment (6-mer frequency, TF over GST control) | 1.19 fold enrichment (6-mer frequency, TF over GST control) | 1.18 fold enrichment (6-mer frequency, TF over GST control) | 1.18 fold enrichment (6-mer frequency, TF over GST control)
TGGTCT | 1.52 fold enrichment (6-mer frequency, TF over GST control) | 1.55 fold enrichment (6-mer frequency, TF over GST control) | 1.39 fold enrichment (6-mer frequency, TF over GST control) | 1.35 fold enrichment (6-mer frequency, TF over GST control) | 1.28 fold enrichment (6-mer frequency, TF over GST control) | 1.55 fold enrichment (6-mer frequency, TF over GST control) | 1.44 fold enrichment (6-mer frequency, TF over GST control) | 1.42 fold enrichment (6-mer frequency, TF over GST control)
TAATAT | 1.35 fold enrichment (6-mer frequency, TF over GST control) | 1.34 fold enrichment (6-mer frequency, TF over GST control) | 1.24 fold enrichment (6-mer frequency, TF over GST control) | 1.23 fold enrichment (6-mer frequency, TF over GST control) | 1.35 fold enrichment (6-mer frequency, TF over GST control) | 1.22 fold enrichment (6-mer frequency, TF over GST control) | 1.23 fold enrichment (6-mer frequency, TF over GST control) | 1.23 fold enrichment (6-mer frequency, TF over GST control)
TTCAGG | 1.15 fold enrichment (6-mer frequency, TF over GST control) | 1.1 fold enrichment (6-mer frequency, TF over GST control) | 1.12 fold enrichment (6-mer frequency, TF over GST control) | 1.25 fold enrichment (6-mer frequency, TF over GST control) | 1.15 fold enrichment (6-mer frequency, TF over GST control) | 1.15 fold enrichment (6-mer frequency, TF over GST control) | 1.1 fold enrichment (6-mer frequency, TF over GST control) | 1.11 fold enrichment (6-mer frequency, TF over GST control)
ACGACT | 1.15 fold enrichment (6-mer frequency, TF over GST control) | 1.28 fold enrichment (6-mer frequency, TF over GST control) | 1.28 fold enrichment (6-mer frequency, TF over GST control) | 1.19 fold enrichment (6-mer frequency, TF over GST control) | 1.17 fold enrichment (6-mer frequency, TF over GST control) | 1.23 fold enrichment (6-mer frequency, TF over GST control) | 1.22 fold enrichment (6-mer frequency, TF over GST control) | 1.17 fold enrichment (6-mer frequency, TF over GST control)
AACTAG | 1.16 fold enrichment (6-mer frequency, TF over GST control) | 1.09 fold enrichment (6-mer frequency, TF over GST control) | 1.11 fold enrichment (6-mer frequency, TF over GST control) | 1.08 fold enrichment (6-mer frequency, TF over GST control) | 1.1 fold enrichment (6-mer frequency, TF over GST control) | 1.13 fold enrichment (6-mer frequency, TF over GST control) | 1.14 fold enrichment (6-mer frequency, TF over GST control) | 1.15 fold enrichment (6-mer frequency, TF over GST control)
CTACAT | 1.66 fold enrichment (6-mer frequency, TF over GST control) | 1.41 fold enrichment (6-mer frequency, TF over GST control) | 1.43 fold enrichment (6-mer frequency, TF over GST control) | 1.5 fold enrichment (6-mer frequency, TF over GST control) | 1.32 fold enrichment (6-mer frequency, TF over GST control) | 1.53 fold enrichment (6-mer frequency, TF over GST control) | 1.44 fold enrichment (6-mer frequency, TF over GST control) | 1.43 fold enrichment (6-mer frequency, TF over GST control)
TTTTTG | 1.35 fold enrichment (6-mer frequency, TF over GST control) | 1.38 fold enrichment (6-mer frequency, TF over GST control) | 1.27 fold enrichment (6-mer frequency, TF over GST control) | 1.28 fold enrichment (6-mer frequency, TF over GST control) | 1.25 fold enrichment (6-mer frequency, TF over GST control) | 1.27 fold enrichment (6-mer frequency, TF over GST control) | 1.29 fold enrichment (6-mer frequency, TF over GST control) | 1.23 fold enrichment (6-mer frequency, TF over GST control)
AAACGC | 1.24 fold enrichment (6-mer frequency, TF over GST control) | 1.18 fold enrichment (6-mer frequency, TF over GST control) | 1.22 fold enrichment (6-mer frequency, TF over GST control) | 1.24 fold enrichment (6-mer frequency, TF over GST control) | 1.17 fold enrichment (6-mer frequency, TF over GST control) | 1.33 fold enrichment (6-mer frequency, TF over GST control) | 1.3 fold enrichment (6-mer frequency, TF over GST control) | 1.35 fold enrichment (6-mer frequency, TF over GST control)
AATATC | 1.46 fold enrichment (6-mer frequency, TF over GST control) | 1.48 fold enrichment (6-mer frequency, TF over GST control) | 1.55 fold enrichment (6-mer frequency, TF over GST control) | 1.78 fold enrichment (6-mer frequency, TF over GST control) | 1.52 fold enrichment (6-mer frequency, TF over GST control) | 1.82 fold enrichment (6-mer frequency, TF over GST control) | 1.6 fold enrichment (6-mer frequency, TF over GST control) | 1.57 fold enrichment (6-mer frequency, TF over GST control)
ATCCTG | 1.28 fold enrichment (6-mer frequency, TF over GST control) | 1.49 fold enrichment (6-mer frequency, TF over GST control) | 1.56 fold enrichment (6-mer frequency, TF over GST control) | 2.47 fold enrichment (6-mer frequency, TF over GST control) | 1.51 fold enrichment (6-mer frequency, TF over GST control) | 1.84 fold enrichment (6-mer frequency, TF over GST control) | 1.61 fold enrichment (6-mer frequency, TF over GST control) | 1.48 fold enrichment (6-mer frequency, TF over GST control)
TAGTGG | 1.18 fold enrichment (6-mer frequency, TF over GST control) | 1.15 fold enrichment (6-mer frequency, TF over GST control) | 1.28 fold enrichment (6-mer frequency, TF over GST control) | 1.1 fold enrichment (6-mer frequency, TF over GST control) | 1.17 fold enrichment (6-mer frequency, TF over GST control) | 1.12 fold enrichment (6-mer frequency, TF over GST control) | 1.1 fold enrichment (6-mer frequency, TF over GST control) | 1.16 fold enrichment (6-mer frequency, TF over GST control)
TCCGAC | 1.57 fold enrichment (6-mer frequency, TF over GST control) | 1.47 fold enrichment (6-mer frequency, TF over GST control) | 1.48 fold enrichment (6-mer frequency, TF over GST control) | 1.43 fold enrichment (6-mer frequency, TF over GST control) | 1.43 fold enrichment (6-mer frequency, TF over GST control) | 1.61 fold enrichment (6-mer frequency, TF over GST control) | 1.43 fold enrichment (6-mer frequency, TF over GST control) | 1.55 fold enrichment (6-mer frequency, TF over GST control)
TTCACT | 1.42 fold enrichment (6-mer frequency, TF over GST control) | 1.4 fold enrichment (6-mer frequency, TF over GST control) | 1.41 fold enrichment (6-mer frequency, TF over GST control) | 1.32 fold enrichment (6-mer frequency, TF over GST control) | 1.36 fold enrichment (6-mer frequency, TF over GST control) | 1.32 fold enrichment (6-mer frequency, TF over GST control) | 1.3 fold enrichment (6-mer frequency, TF over GST control) | 1.23 fold enrichment (6-mer frequency, TF over GST control)
CTGCGC | 1.34 fold enrichment (6-mer frequency, TF over GST control) | 1.33 fold enrichment (6-mer frequency, TF over GST control) | 1.46 fold enrichment (6-mer frequency, TF over GST control) | 1.12 fold enrichment (6-mer frequency, TF over GST control) | 1.23 fold enrichment (6-mer frequency, TF over GST control) | 1.26 fold enrichment (6-mer frequency, TF over GST control) | 1.32 fold enrichment (6-mer frequency, TF over GST control) | 1.27 fold enrichment (6-mer frequency, TF over GST control)
